Assay results as given in PubChem BioAssay.
Active and inactive are the calls of the source.

Columns and labels:
[1] = compounds binding Alexa647 anti-His antibody – biochemical, small-molecule microarray, 635 nm fluorescence, artefact control for SMM control protein annotation, primary screen (AID 1128); conditions: higher = more signal;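 also: score merges feature fluorescence with signal-to-noise for each printed compound spot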
[2] = tested on: Human papillomavirus type 1a E7 protein (residues 1-88); test: HPV1a E7 small-molecule binders, primary screen, biochemical, small-molecule microarray, residues 1-88, 635 nm (AID 1129); conditions: small-molecule microarray binding, fluorescence 635 nm; higher = more signal
[3] = biological target: Focal adhesion kinase 1 (Homo sapiens) (UniProt Q05397); test: PTK2 protein binding on printed compound slides – biochemical, small-molecule microarray, 635/667 nm fluorescence, BSA, DTT, primary screen (AID 1130); conditions: 635 nm fluorescence, higher = more signal;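 also: composite of spot emission at 667 nm and signal to noise over triplicate slides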
[4] = tested on: Fibrinogen (Alexa647-labelled); test: Alexa647-fibrinogen binding to printed small molecules – biochemical, small-molecule microarray, 635/667 nm fluorescence, artefact control for SMM control-protein annotation, profiling panel (AID 1131); conditions: fibrinogen-A647 binding fluorescence, higher = more signal;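 also: z-score merges 667 nm fluorescence with per-spot signal-to-noise over triplicate slides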
[5] = biological target: Follistatin (Homo sapiens) (UniProt P19883); test: FST protein binding to printed compounds – biochemical, small-molecule microarray, 635/667 nm fluorescence, primary screen (AID 1132); conditions: 635 nm fluorescence, higher = more signal
[6] = biological target: Fibroblast growth factor 2 (Homo sapiens) (UniProt P09038); test: basic fibroblast growth factor binding to printed compounds – biochemical, small-molecule microarray, 635/667 nm fluorescence, primary screen (AID 1133); conditions: FGF2, fluorescence 635/667, higher = more signal
[7] = JC-1 mitochondrial potential readout, lung cancer cells – cell-based, A549, JC-1 fluorescence, basal, 24 h, 100 nL, profiling panel (AID 1138); conditions: higher = more signal;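 also: A549 lung adenocarcinoma cells under basal conditions with no added stimulus; test concentration not given here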
Lefty1 = Lefty1 protein binding to printed compounds – biochemical, small-molecule microarray, 635/667 nm fluorescence, primary screen (AID 1139); conditions: fluorescence 635/667, higher = more signal
[8] = tested on: wheat germ agglutinin (Triticum aestivum), Alexa647-labelled; test: Alexa647-WGA lectin binding to printed small molecules – biochemical, small-molecule microarray, 635/667 nm fluorescence, artefact control for SMM control-protein annotation, profiling panel (AID 1140); conditions: WGA-A647 binding, 635 nm fluorescence, higher = more signal;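 also: score merges 667 nm feature emission with signal to noise over triplicate slides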
[9] = biological target: Luciferin 4-monooxygenase (Photinus pyralis) (UniProt P08659); test: inhibition of purified Photinus pyralis luciferase – biochemical, luminescence, purified enzyme, 2006 set, primary screen (AID 1141); conditions: purified firefly luciferase, SteadyGlo luminescence, 30 min; higher = more signal, called active from +8 up or from −8 down;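 also: cell-free assay with purified firefly luciferase at 100 ng per well in PBS; test concentration not given here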
Chain of Luciferin 4-monooxygenase (Photinus pyralis) (P08659 whole entry, looked up): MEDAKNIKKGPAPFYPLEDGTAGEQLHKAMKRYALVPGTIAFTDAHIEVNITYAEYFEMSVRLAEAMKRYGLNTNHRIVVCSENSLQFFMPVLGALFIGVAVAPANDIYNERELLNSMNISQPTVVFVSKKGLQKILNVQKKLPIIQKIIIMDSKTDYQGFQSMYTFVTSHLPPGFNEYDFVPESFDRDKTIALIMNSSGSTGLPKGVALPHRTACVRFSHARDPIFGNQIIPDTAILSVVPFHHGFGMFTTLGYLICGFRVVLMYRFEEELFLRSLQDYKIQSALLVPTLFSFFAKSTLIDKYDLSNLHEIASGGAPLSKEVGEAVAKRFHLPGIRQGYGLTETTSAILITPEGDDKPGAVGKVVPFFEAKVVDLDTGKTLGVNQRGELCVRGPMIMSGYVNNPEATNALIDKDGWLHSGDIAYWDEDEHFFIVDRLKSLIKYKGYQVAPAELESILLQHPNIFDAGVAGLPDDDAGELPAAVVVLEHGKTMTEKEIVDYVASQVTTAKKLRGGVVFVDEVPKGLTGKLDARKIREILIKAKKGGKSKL

Chain of Fibroblast growth factor 2 (Homo sapiens) (P09038 whole entry, looked up): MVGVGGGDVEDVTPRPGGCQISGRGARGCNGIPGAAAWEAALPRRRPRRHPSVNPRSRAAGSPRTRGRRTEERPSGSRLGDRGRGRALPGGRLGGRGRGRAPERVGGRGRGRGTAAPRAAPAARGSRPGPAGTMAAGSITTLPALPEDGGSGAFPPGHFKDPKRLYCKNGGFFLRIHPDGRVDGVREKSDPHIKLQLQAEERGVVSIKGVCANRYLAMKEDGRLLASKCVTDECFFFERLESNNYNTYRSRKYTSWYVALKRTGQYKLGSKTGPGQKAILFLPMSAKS
Chain of Follistatin (Homo sapiens) (P19883 whole entry, looked up): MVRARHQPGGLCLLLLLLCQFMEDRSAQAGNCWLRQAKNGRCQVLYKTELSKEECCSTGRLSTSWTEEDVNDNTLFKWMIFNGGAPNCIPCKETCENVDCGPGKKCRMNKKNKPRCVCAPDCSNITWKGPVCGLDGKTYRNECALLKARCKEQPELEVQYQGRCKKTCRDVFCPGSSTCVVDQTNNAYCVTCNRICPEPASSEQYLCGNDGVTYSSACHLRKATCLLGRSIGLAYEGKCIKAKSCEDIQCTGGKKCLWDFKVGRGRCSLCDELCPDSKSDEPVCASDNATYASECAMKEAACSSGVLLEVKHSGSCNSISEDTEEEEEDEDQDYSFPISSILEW
Chain of Focal adhesion kinase 1 (Homo sapiens) (Q05397 whole entry, looked up): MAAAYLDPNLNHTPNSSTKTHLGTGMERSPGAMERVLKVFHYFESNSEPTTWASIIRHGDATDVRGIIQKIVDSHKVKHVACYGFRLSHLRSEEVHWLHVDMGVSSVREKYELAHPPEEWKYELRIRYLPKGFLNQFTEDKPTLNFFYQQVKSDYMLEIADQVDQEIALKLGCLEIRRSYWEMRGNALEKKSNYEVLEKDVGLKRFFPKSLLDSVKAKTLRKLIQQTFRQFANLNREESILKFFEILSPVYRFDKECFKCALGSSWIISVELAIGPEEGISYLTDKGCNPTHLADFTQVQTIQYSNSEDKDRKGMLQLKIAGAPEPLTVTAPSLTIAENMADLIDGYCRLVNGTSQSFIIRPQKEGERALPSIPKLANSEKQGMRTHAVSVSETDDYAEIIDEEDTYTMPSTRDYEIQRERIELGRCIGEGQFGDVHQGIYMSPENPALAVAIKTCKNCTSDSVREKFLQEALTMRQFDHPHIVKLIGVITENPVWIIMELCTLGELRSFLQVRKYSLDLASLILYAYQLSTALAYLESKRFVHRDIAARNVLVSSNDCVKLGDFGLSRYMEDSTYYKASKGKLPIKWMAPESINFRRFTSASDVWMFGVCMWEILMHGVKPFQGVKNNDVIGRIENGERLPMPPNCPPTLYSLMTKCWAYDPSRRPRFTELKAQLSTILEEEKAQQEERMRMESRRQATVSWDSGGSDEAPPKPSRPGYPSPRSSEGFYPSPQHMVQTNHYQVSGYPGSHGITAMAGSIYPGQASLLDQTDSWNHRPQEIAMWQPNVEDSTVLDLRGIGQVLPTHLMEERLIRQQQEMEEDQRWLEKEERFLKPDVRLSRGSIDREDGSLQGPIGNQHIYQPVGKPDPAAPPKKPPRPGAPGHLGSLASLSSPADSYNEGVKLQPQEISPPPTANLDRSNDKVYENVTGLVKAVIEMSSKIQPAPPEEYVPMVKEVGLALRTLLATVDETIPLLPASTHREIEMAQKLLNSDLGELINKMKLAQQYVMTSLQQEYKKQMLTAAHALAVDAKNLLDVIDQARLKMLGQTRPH

Structure (SMILES)	composite z-score [1]	composite z-score [2]	composite z-score [3]	composite z-score [4]	composite z-score [5]	composite z-score [6]	z-score [7]	composite z-score (Lefty1)	composite z-score [8]	z-score [9]
C=C(COC)/C(=C/C[C@@H](OC(=O)c1ccncc1)c1ccccc1OCCO)c1cc(C(=O)OC)ccc1OC	-1.25	-0.975	-0.478	-1.5	0.249	-0.203	2.02	-0.247	-1.12	-2.4 (inactive)
COCCOC(=O)N1C(=O)[C@@]2(c3cc(C#Cc4ccc(OC)cc4)ccc31)[C@H](C(=O)NC[C@H](O)c1ccccc1)[C@H]1C(=O)O[C@H](c3ccccc3)[C@H](c3ccccc3)N1[C@@H]2c1ccc(OCCO)cc1	1.24	1.2	-0.103	0.801	1.29	1.01	-1.77	1.15	0.815	-0.459 (inactive)
CCCCNC(=O)c1ccc(C#C[Si](C(C)C)(C(C)C)C(C)C)c(OC(C)=O)c1	0.823	1.13	0.124	0.598	1.15	0.883	-2.05	1.01	1.08	0.683 (inactive)
CCCCCN1CC=CC23O[C@@H]4C=CCOC(=O)[C@@H]4[C@H]2C(=O)N(CCO)[C@@H]3C1=O (stereo not given in full)	1.58	-0.22	0.0763	-1.05	-0.693	-0.903	-0.222	-0.306	-0.324	0.056 (inactive)
C=C(C(=O)CC[C@H](OC(=O)c1ccccc1-c1ccccc1C(=O)O)c1ccccc1OCCO)C(C)C	-0.0781	0.909	0.0778	-0.115	0.991	1.24	0.743	1.01	0.423	-1.29 (inactive)
COCC(=C=CC[C@@H](O)c1ccc(OCCO)cc1)CCO	0.656	0.529	0.17	-0.97	1.08	0.517	0.721	0.993	1.27	-0.776 (inactive)
[N-]=[N+]=Nc1ccccc1C[C@]1(C(=O)O)N=C(c2ccc(OCCCO)cc2)O[C@H]1c1ccccc1	0.133	0.612	-0.0641	0.282	0.968	-0.619	0.12	-0.605	0.801	-3.91 (inactive)
COCCOC(=O)N1C(=O)[C@@]2(c3ccccc31)[C@H](c1ccccc1OCCO)N1[C@H](c3ccccc3)[C@H](c3ccccc3)OC(=O)[C@H]1[C@@H]2C(N)=O	1.93	1.18	0.502	0.955	1.4	1.57	-0.206	1.01	0.64	0.0559 (inactive)
C=C(C(=O)CC[C@@H](OC(=O)c1ccccc1-c1ccccc1C(=O)O)c1ccccc1OCCO)C(C)C	-0.186	1.23	0.183	0.532	1.46	1.77	-0.0391	1.58	0.109	-0.679 (inactive)
COc1ccc(C(O)C2C=CC3C(=O)N(c4ccccc4)C(=O)C3N2Nc2ccc(C(C)C)cc2)c2ccccc12 (stereo not given)	1.74	1.25	0.588	0.976	0.862	-0.25	0.543	0.031	0.838	-1.65 (inactive)
COc1ccc([Si](C)(C)[C@H]2[C@H](CC(=O)N3CCC[C@H]3CO)O[C@@]3(C(=O)N(Cc4ccc(N5CCC5=O)cc4)c4ccccc43)[C@@H]2C)cc1	1.54	1.19	0.559	0.898	1.35	1.73	1.51	1.56	0.211	-0.509 (inactive)
Cc1c(NC(=O)/C(C#N)=C/c2ccccc2Cl)c(=O)n(-c2ccccc2)n1C	0.228	0.654	-0.0387	0.425	0.255	-0.0318	0.886	-0.0835	0.195	-0.805 (inactive)
COCCOC(=O)N1C(=O)[C@@]2(c3cc(C#CCC(C(=O)OC)C(=O)OC)ccc31)[C@H](c1ccc(OCCO)cc1)N1[C@H](c3ccccc3)[C@H](c3ccccc3)OC(=O)[C@H]1[C@@H]2C(=O)Nc1nc2ccccc2s1	0.572	1.16	-0.14	0.973	1.24	0.35	-2.17	1.06	0.671	-1.2 (inactive)
COc1ccc([Si](C)(C)[C@@H]2[C@@H](CC(=O)N3Cc4ccccc4C[C@H]3CO)O[C@]3(C(=O)N(Cc4ccc(N5CCC5=O)cc4)c4ccccc43)[C@H]2C)cc1	0.365	1.05	0.315	0.358	0.825	1.57	0.199	1.44	0.283	0.205 (inactive)
C=C(COC)C(=O)CC[C@@H](OC(=O)c1cccnc1)c1ccccc1OCCO	2.06	0.284	-0.54	0.555	0.974	1	-0.0536	0.139	0.287	-5.44 (inactive)
C=CCC(OC(C)=O)[C@@H]1[C@@H](N(Cc2cccc3ccccc23)C(=O)c2cccc3ccccc23)c2cc(OCCCO)ccc2N1C(=O)c1ccc2ccccc2c1 (stereo not given in full)	0.279	0.18	-0.0836	0.0439	1.14	0.061	-0.348	0.11	-0.223	1.48 (inactive)
